According to PubChem BioAssay:
Active and inactive are the calls of the source. No rule for the calls is given here.

These compounds were tested against Pantothenate synthetase (Mycobacterium tuberculosis (strain ATCC 25618 / H37Rv)) (UniProt P9WIL5) (assay: Coupled enzyme confirmation of inhibitors against recombinant Mtb PanC (AID 375;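 also: 0% = full reaction with vehicle and 100% = no enzyme background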)). Settings: coupled enzyme assay; at 10 µM, hits give high values.
Chain of Pantothenate synthetase (Mycobacterium tuberculosis (strain ATCC 25618 / H37Rv)) (P9WIL5 whole entry, looked up): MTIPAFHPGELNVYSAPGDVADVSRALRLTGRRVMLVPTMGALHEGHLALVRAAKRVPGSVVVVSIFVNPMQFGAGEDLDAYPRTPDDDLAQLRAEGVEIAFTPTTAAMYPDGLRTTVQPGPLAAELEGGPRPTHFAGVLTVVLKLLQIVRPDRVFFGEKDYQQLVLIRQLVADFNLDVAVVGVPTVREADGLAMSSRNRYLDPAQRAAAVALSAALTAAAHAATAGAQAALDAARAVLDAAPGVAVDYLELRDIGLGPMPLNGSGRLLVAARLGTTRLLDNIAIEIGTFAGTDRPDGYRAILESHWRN

Structure (SMILES)	inhibition
N#Cc1cn(CC(=O)N2CCCC2)c2ccccc12	0% (inactive)
CC(CC(=O)NCc1ccccc1)C1CCCO1 (stereo not given)	0% (inactive)
Cc1cc(N2CCN(c3ccccn3)CC2)n2nc(C)nc2n1	1% (inactive)
O=C(CSc1nc2ccccc2[nH]1)c1ccc2c(c1)OCO2	0% (inactive)
Cc1cccc2c1nc(-c1ccccc1)n1cnnc21	0% (inactive)
COc1ccccc1N1CCN(Cc2nnnn2CCc2ccccc2)CC1	0% (inactive)
O=C(Cn1ncc2c(=O)oc3ccccc3c21)NCC1CCCO1 (stereo not given)	4% (inactive)
COc1ccc(C(=O)CSc2nc(C)cc(=O)[nH]2)cc1	0% (inactive)
CCCCCC(=O)N1CC2(C)CN(C(=O)CCCCC)CC(C)(C1)C2=O	0% (inactive)
CCCC(c1nnnn1Cc1ccc(OC)cc1)N1CCN(c2ccccc2OC)CC1 (stereo not given)	0% (inactive)
O=S(=O)(NCCSc1ccccc1)c1cccs1	0% (inactive)
COc1ccc(S(=O)(=O)Cc2ccc(C(=O)N3CCN(Cc4ccccc4)CC3)o2)cc1	0% (inactive)
CCOC(=O)c1sc(NC(=O)CSc2ncn(-c3ccccc3)n2)nc1C	3% (inactive)
O=c1oc2ccccc2c(O)c1C=NCc1ccccn1	0% (inactive)
COC(=O)c1nc(N)sc1-c1ccccc1	0% (inactive)
CCOc1cc(C(=O)N(C)Cc2cc3ccccc3[nH]c2=O)cc(OCC)c1OCC	7% (inactive)
CC(C)C(c1nnnn1C1CCCC1)N1CCN(C(=O)c2ccco2)CC1 (stereo not given)	3% (inactive)
CC(=O)[C@H]1[C@H](C#N)C[C@H]2[C@@H]3CC=C4C[C@@H](O)CC[C@]4(C)[C@H]3CC[C@@]21C	0% (inactive)
CN(C)c1nc(N)nc(-c2nc3ccccc3s2)n1	0% (inactive)
O=C1CC(N2CCOCC2)C(=O)N1c1ccc2c(c1)OCO2 (stereo not given)	1% (inactive)

Structure (SMILES)	inhibition
CCOC(=O)c1[nH]c2ccccc2c1NC(=O)C(C)(C)C	0% (inactive)
CC(=O)Nc1cccc(NC(=O)c2ccco2)c1	0% (inactive)
COCC(C)NC(=O)NC(=O)c1ccc(Cl)cc1 (stereo not given)	0% (inactive)
CCOC(=O)c1[nH]c(C)c(C(=O)NCC2CCCO2)c1C (stereo not given)	0% (inactive)
COC(=O)CSc1nnc(-c2cccs2)n1-c1ccc(Cl)cc1	4% (inactive)
O=C(Nc1cccc(Cl)c1)N1CCN(Cc2ccccc2)CC1	5% (inactive)
COc1ccc(OC)c(C(=O)CSc2nc3ncccc3[nH]2)c1	0% (inactive)
COc1cc(C)c(-c2cc(C(=O)O)c(C)o2)cc1C(C)C	0% (inactive)
CCOC(=O)N1CCN(S(=O)(=O)c2ccc(OCC)c(C)c2)CC1	0% (inactive)
Cc1cc(C)c2ccc(N)nc2c1O	0% (inactive)
O=C(CN1CCCC1)Nc1ccc(NC(=O)Nc2ccccc2)cc1	0% (inactive)
[N-]=[N+]=CC(=O)CC(c1ccccc1)N1C(=O)c2ccccc2C1=O (stereo not given)	0% (inactive)
COc1cc(CC(=O)NCc2ccc3c(c2)OCO3)cc(OC)c1OC	1% (inactive)
COc1ccc(NC(=O)CSc2c(C)nn(-c3nnc(C)c(=O)[nH]3)c2C)cc1	0% (inactive)
Cc1cc2ccccc2n1CCNC(=O)C1CC1	1% (inactive)
O=C(CNC(=O)c1cccs1)NCCN1CCN(c2ccccc2F)CC1	0% (inactive)
Cc1ccc(-c2nnc3c4ccccc4c(C)nn23)cc1NC(=O)c1ccco1	0% (inactive)
CCN(CC)CC#CCOC(=O)C(O)(c1ccccc1)C1CCCCC1 (stereo not given)	1% (inactive)
CCOC(=O)N1CCC(NC(=O)Cn2c3c(c(-c4ccccc4Cl)cc2=O)CCC3)CC1	0% (inactive)
Cn1c(=O)cc(OCC(=O)NCCCN2CCN(Cc3ccccc3)CC2)c2ccccc21	0% (inactive)
